According to PubChem BioAssay AID504652 (National Center for Advancing Translational Sciences (NCATS), 2011):
Out of some 360,000 compounds screened, about 11,000 (3.1%) were called active. For the sample, actives were picked, then their nearest neighbours and some compounds at random. Unmarked numbers belong to inactive results. No stated cut-off is given here; in the data, active means activity change below about -30%; inactive means the rest. Square brackets hold non-standard residues; d marks the D form. Peptide text beside a SMILES is read from it. * marks the point of attachment. PhAc = O=C(Cc1ccccc1)*

What follows are compounds tested against D(1A) dopamine receptor (Homo sapiens) (UniProt P21728) (assay: Antagonist of Human D 1 Dopamine Receptor: qHTS). Settings: HEK293 TREx D1 cells, calcium flux, dopamine EC80; at 10 µM; hits give low values.
Outline: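 After overnight tetracycline induction at 30 C, force-coupled D1 HEK293 cells took up a no-wash calcium dye at room temperature. Compounds were added and monitored 180 s, and the response to EC80 dopamine was then recorded.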
On the % scale 0 is the no-effect control and ±100 the full control effect.

Chain of D(1A) dopamine receptor (Homo sapiens) (P21728 whole entry, looked up): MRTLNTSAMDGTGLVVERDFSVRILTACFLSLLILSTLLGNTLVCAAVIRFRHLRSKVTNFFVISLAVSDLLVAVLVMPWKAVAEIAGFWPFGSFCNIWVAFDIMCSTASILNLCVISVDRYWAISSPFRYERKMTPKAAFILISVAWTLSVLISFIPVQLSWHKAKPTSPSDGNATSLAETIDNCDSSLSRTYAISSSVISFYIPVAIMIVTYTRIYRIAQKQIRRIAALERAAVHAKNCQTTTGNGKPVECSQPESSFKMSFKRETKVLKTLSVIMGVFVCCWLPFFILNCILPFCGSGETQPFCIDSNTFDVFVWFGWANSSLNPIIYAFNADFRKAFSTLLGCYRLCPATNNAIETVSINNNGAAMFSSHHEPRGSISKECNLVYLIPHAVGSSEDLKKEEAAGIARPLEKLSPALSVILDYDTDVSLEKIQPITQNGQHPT

Row | SMILES | activity change, negative = inhibition
1 | CC(=O)N1CCc2cc(Br)cc(S(=O)(=O)CCC(=O)NCCc3ccc(Cl)cc3)c21 | -8.71%
2 | CC(=O)Nc1ccc(NC(=O)C2CCCN(S(=O)(=O)c3ccc4c(c3)CCCC(=O)N4)C2)cc1 (configuration not stated) | 0.61%
3 | Oc1c(Cl)cc(Cl)c(Cl)c1Cc1c(O)c(Cl)cc(Cl)c1Cl | -41.7% (active)
4 | CC1CN(C(=O)N2CCC(C(=O)NCc3cccs3)CC2)c2ccccc2O1 (configuration not stated) | -3.92%
5 | O=C(Cc1cccs1)Nc1nnc(SCc2ccc(F)cc2)s1 | -79.5% (active)
6 | CCN(c1cccc(C)c1)S(=O)(=O)c1ccc(-c2coc(C)n2)cc1 | -16.9%
7 | O=S(=O)(NCC1CN(S(=O)(=O)c2ccc3c(c2)OCCO3)C1)c1c(F)cccc1F | 2.66%
8 | NC(=O)c1ccc(NC(=O)COC(=O)c2c3c(nc4ccccc24)/C(=C\c2ccc4c(c2)OCO4)CCC3)cc1 | -7.23%
9 | COc1cccc(C2/C(=C(/O)c3ccc(F)cc3)C(=O)C(=O)N2CCN(C)C)c1 (configuration not stated) | -3.01%
10 | Cc1cccc(OCC(=O)N(Cc2ccc(C(C)C)cc2)Cc2ccco2)c1C | -14.7%
11 | Cc1ccc2[nH]c3c(=O)n(CC(=O)NC(C)C)ncc3c2c1 | 5.41%
12 | Cc1ccc2oc(C(=O)Nc3ccc(S(=O)(=O)N4CCCCCC4)cc3)cc(=O)c2c1 | -13.8%
13 | O=C1Nc2cc(Cl)c(Cl)cc2N(O)N1c1cc(Cl)cc(Cl)c1 | -76.7% (active)
14 | CN1CCN(S(=O)(=O)c2cccc(C(=O)N3CCc4ccccc43)c2)CC1 | -0.291%
15 | CCN(Cc1ccccc1)S(=O)(=O)c1ccc2c(c1)CCCN2C(C)=O | -20%
16 | CCOc1ccc(C(NC(=O)c2cc(OC)c(OC)c(OC)c2)c2cc(Cl)c3cccnc3c2O)cc1 (configuration not stated) | 1.85%
17 | CCOC(=O)C1CCN(C(=O)c2cccc(S(=O)(=O)N(CC)c3ccccc3)c2)CC1 | -4.11%
18 | CC(=O)Nc1ccc(S(=O)(=O)Oc2ccc(Br)cc2C(=S)N2CCOCC2)cc1 | 0.681%
19 | NS(=O)(=O)c1ccc(CCNC(=S)Nc2ccc(S(N)(=O)=O)cc2)cc1 | -10.1%

Row | SMILES | activity change, negative = inhibition
20 | CCN(CC)c1cc(NC2CCCCC2)c2c3c(onc13)-c1ccccc1C2=O | 8.94%
21 | O=C(Cn1cnc2c(oc3ccccc32)c1=O)Nc1ccc(OC(F)(F)F)cc1 | 17.3%
22 | CCOC(=O)c1c(NC(=O)CSc2cn(CCNC(=O)c3cccc(C(F)(F)F)c3)c3ccccc23)sc2c1CCC2 | -11.4%
23 | Cc1ccc([C@@H]2CC=C(C(=O)O)[C@H](c3cccc(Cl)c3)N2S(=O)(=O)c2ccc(C)cc2)cc1 | -12.2%
24 | Cc1cccc(N2CCN(S(=O)(=O)c3ccc4[nH]c5c(c4c3)CCCCC5)CC2)c1C | 0.754%
25 | COc1ccccc1C(=O)OCc1cc(=O)n2nc(-c3cccs3)sc2n1 | -28%
26 | COC(=O)c1ccccc1NC(=O)c1ccc(C#N)cc1 | 6.29%
27 | Cc1ccc(CNC(=O)CCNS(=O)(=O)c2ccc3c(c2)oc(=O)n3C)cc1 | -2.95%
28 | O=C(Nc1nnc(COc2ccccc2)s1)Nc1ccccc1F | -5.26%
29 | COc1cccc(NC(=S)N(Cc2ccc(C)cc2)Cc2ccccn2)c1 | -4.38%
30 | CC(C)C[C@@H](NC(=O)[C@H]1CCCN1C(=O)Cc1ccccc1)C(N)=O (PhAc-[dP]-[dL]-NH2) | 30%
31 | NC(=O)N1CCCC1C(=O)Nc1ccc(Cl)c(Cl)c1 (configuration not stated) | -6.92%
32 | Cc1ccc(-n2nc(C)c(C(=O)O)c2-n2cccc2)cc1 | -8.13%
33 | CCOC(=O)c1ccc(NC(=O)c2ncn(-c3ccccc3)n2)cc1 | -18.3%
34 | CCOC(=O)C1CCN(C(=O)C2CCN(S(=O)(=O)N3CCCC3)CC2)CC1 | -2.4%
35 | CCOc1ccc(N(CC(=O)NCCc2ccc(F)cc2)S(=O)(=O)c2ccccc2)cc1 | -32.1% (active)
36 | CCCCc1ccc(S(N)(=O)=O)cc1 | -32.1% (active)
37 | N#Cc1c(C(F)(F)F)cc(-c2ccccc2)nc1SCC(=O)N1CCOCC1 | 7.61%
38 | Cc1ccc(S(=O)(=O)NCCC(=O)NCc2ccc(Cl)cc2)cc1C | -35.7% (active)

Row | SMILES | activity change, negative = inhibition
39 | O=C(OCC(=O)N1CCc2ccccc21)c1ccc([N+](=O)[O-])cc1 | -13%
40 | O=C(CSc1ncc(S(=O)(=O)c2ccc(Br)cc2)c(=O)[nH]1)Nc1ccc2c(c1)OCCO2 | 8%
41 | O=C(CCSCc1ccccc1F)N1CCN(c2ccc(Cl)cc2)CC1 | -33.3% (active)
42 | CSc1ncc(Cl)c(C(=O)Nc2ccc(S(=O)(=O)N3CCCC(C)C3)cc2)n1 (configuration not stated) | -5.19%
43 | CN(C)S(=O)(=O)N1CCN(c2ccc([N+](=O)[O-])cc2)CC1 | -43% (active)
44 | COc1ccc(CC(=O)N2N=C(C)CC2(O)C(F)(F)F)cc1 (configuration not stated) | -2.03%
45 | Cc1c(C)n(Cc2ccc(Cl)cc2)c2ccc(C(=O)N3CCN(c4ccccc4F)CC3)cc12 | -18.2%
46 | Cc1ccc(S(=O)(=O)n2nc(C)c(S(=O)(=O)N3CCCCCC3)c2C)cc1 | 17.9%
47 | Cc1ccc(Nc2ccc3cc(S(=O)(=O)N4CCCCC4)ccc3n2)cc1F | -15.5%
48 | CCc1cccc(NC(=O)CN(C)S(=O)(=O)c2ccc3[nH]c4c(c3c2)CCCC4)c1 | -15.3%
49 | Cc1cc(C)c2nc(NC(=O)C3CCCO3)sc2c1 (configuration not stated) | -5.2%
50 | CCn1c(=O)c(=O)n(CC)c2cc(N3CCCCC3)c(NC(=O)c3cccc(F)c3)cc21 | 4.44%
51 | Cc1ccc(NC(=S)NCc2ccccc2Cl)c(C)c1 | -39.4% (active)
52 | CCc1cccc(-n2nnc(-c3nsc(NC(=O)c4ccc(C)cc4)n3)c2C)c1 | 16.6%
53 | CCc1ccc(NC(=O)CC2C(=O)NCCN2C(=S)Nc2ccccc2)cc1 (configuration not stated) | -31.7% (active)
54 | O=c1cc(COc2cccc(C(F)(F)F)c2)nc2sc3c(n12)CCCC3 | -4.09%
55 | Cc1c(CNC(C)c2ccccc2)c(C(=O)O)c(C)n1Cc1c(F)cccc1Cl (configuration not stated) | 18.6%
56 | CCN(CC)C(=O)C(=O)c1cn(CC(=O)NCc2ccc3c(c2)OCO3)c2ccccc12 | -3.14%
57 | CC(C)(C)NC(=O)CSc1nnc(NC(=O)CCc2ccccc2)s1 | -22.4%
